# ssDAF12 agonist – S. stercoralis DAF-12 activation, primary screen. 370,000 compounds, 1% hits. activation, % at 6.8 µM. HEK293 ssDAF-12/GRIP1 lit1-tk-luc reporter, luminescence; % of 3 µM dafachronic acid response;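 active = activation above the mean over all tested compounds plus 3 SD, cut at about 0.9% in these data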;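 note: 0% = DMSO-only wells and 100% = 3 µM delta7-dafachronic acid wells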
# hcDAF12 agonist – activates DAF-12 receptor from parasite H. contortus; HEK293 hcDAF-12 lit1-tk-luc reporter, luminescence; 0% DMSO, 100% Δ7-dafachronic acid; activation, % at 6.8 µM; 370,000 compounds, 1.4% hits;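 active = activation above the mean of all tested compounds plus 3 SD, cut at about 5.5% in these data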;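 note: 100% = response to 3 µM Δ7-dafachronic acid high control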
# DAX1 inh-1 – NR0B1 (DAX1) inhibition; 340,000 compounds, 0.99% hits; HEK293 Gal4-DAX1 luciferase reporter, luminescence; P51843; inhibition, % at 6.75 µM;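 active = inhibition above the mean over all tested compounds plus 3 SD, cut at about 4.2% in these data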;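 note: 0% = DAX1-transfected cells with DMSO and 100% = empty-vector control cells with DMSO; inhibition shows as a rise in luminescence from relieved DAX1 repression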
# Target sequence (P51843 207-470 limits assumed): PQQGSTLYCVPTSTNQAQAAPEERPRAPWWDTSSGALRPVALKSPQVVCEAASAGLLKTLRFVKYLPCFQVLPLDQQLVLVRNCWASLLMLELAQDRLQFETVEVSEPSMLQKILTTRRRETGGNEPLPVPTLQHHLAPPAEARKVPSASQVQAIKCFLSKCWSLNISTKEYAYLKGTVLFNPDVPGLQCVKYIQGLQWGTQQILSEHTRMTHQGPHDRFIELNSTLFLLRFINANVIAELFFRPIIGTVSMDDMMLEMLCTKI
# SMARCA2 activ – SMARCA2 function activation, primary screen; MG213 cells, MMTV-luciferase reporter, dexamethasone, overnight; activation, % at 9.1 µM; 370,000 compounds, 1% hits; AID 652017; in the data active = activation above about 7.8%;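 note: 0% = vehicle wells and 100% = reference activator wells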
# DAX1 inh-2 – DAX1 (NR0B1) inhibition, primary screen; HEK293T StAR-luciferase reporter, SF-1/DAX-1 repression relief; inhibition, % at 6.8 µM; 370,000 compounds, 1.1% hits; AID 652010;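 active = inhibition above the mean over all tested compounds plus 3 SD, cut at about 3.6% in these data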;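 note: 0% = DAX-1 cells with DMSO and 100% = cells lacking DAX-1 with DMSO; higher inhibition means more luminescence from relief of DAX-1 repression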
# hgDAF-12 ag – hgDAF-12 agonism, primary luciferase screen; AID 687014; HEK293 GAL4-hgDAF12 UAS-luciferase reporter, agonist luminescence; normalized to butyrate control; 370,000 compounds, 1.8% hits; activation, % at 6.8 µM;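 active = activation above a cutoff set at the mean of all screened compounds plus 3 SD, cut at about 10% in these data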;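 note: 0% = DMSO wells and 100% = sodium butyrate wells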
# SMARCA2 conf – confirmation of SMARCA2 (BRM) function activators | MG213 cells, MMTV-luciferase with dexamethasone, luminescence, overnight; MG213 cells expressing E1A, Rb sequestered; DMSO wells 0%, reference activator 100% | 3,500 compounds, 30% hits | activation, % at 9.1 µM | shares compounds with SMARCA2 activ;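 active = activation above its plate's cutoff, the mean activation of tested wells plus 3 SD, cut at about 7.9% in these data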
# VP16 Luc act – GAL4-VP16 reporter activation counter-screen. shares compounds with SMARCA2 activ. HEK293 GAL4-VP16 pG5luc reporter, luciferase luminescence; scaled: DMSO wells 0%, SAHA wells 100%. activation, % at 9.1 µM. 3,500 compounds, 41% hits;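 active = activation above the solvent-only control well mean plus 3 SD, averaged across control plates, cut at about 5.2% in these data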
# Numbers without * were called inactive; . = not tested or not shown. This is a sample that favours compounds with a hit; in the whole collection about 4.8% have one here.
SMILES,ssDAF12 agonist,hcDAF12 agonist,DAX1 inh-1,SMARCA2 activ,DAX1 inh-2,hgDAF-12 ag,SMARCA2 conf,VP16 Luc act
CCc1ccc(S(=O)(=O)NCCc2cn3ccc(C)cc3n2)s1,-2,-2,-1,1,0,6,.,.
COc1cc2nc(N(C)C)nc(N)c2cc1OC,-1,1,0,13*,0,3,28*,0
N#Cc1ccc(/C=C2\CC3(OC(=O)C4CCCCC4)CCCN2C3)cc1 (configuration not stated),-1,-3,.,-3,1,-1,.,.
O=C(Cc1ccccc1[N+](=O)[O-])c1ccc2c(c1)OCO2,-1,1,0,11*,1,3,4,3
O=C(Nc1ccc(NC(=O)c2ccccc2F)cc1)c1cccs1,0,1,0,8.8*,4.2*,8,5,7.7*
CC(C)CSc1nnc(-c2ccco2)n1C,-1,1,.,8.4*,-1,8,8.9*,2
Cc1ccc(-n2c(C)cc(/C=C3\SC(=O)NC3=O)c2C)cc1,0,3,2,2,1,6,.,.
CC(Sc1nnc(-c2ccccc2F)o1)C(=O)Nc1ccc(N2CCOCC2)cc1 (configuration not stated),-1,1,-1,2,1,1,.,.
C#CCN1C(=O)[C@]2(OC[C@@H]3Cc4ccccc4[C@@H]3C=C2C)c2ccccc21,-2,-2,.,-1,-1,0,.,.
CS(=O)(=O)c1ccc(C(=O)OCc2nnc(-c3ccccc3)o2)cc1[N+](=O)[O-],-2,-1,-1,12*,0,-1,-13,9.0*
O=C(NCc1ccc2c(c1)CCO2)Nc1ccccc1,-1,0,3,8.7*,2,12*,7,5.2*
Cc1cc(C(=O)COC(=O)c2ccc(O)cc2)c(C)n1-c1ccccc1F,-2,0,1,-3,0,0,.,.
C=CCN(C(=O)[C@@H](C1CC1)[C@@H](O)c1ccc2ccccc2c1)c1ccccc1,-1,-2,.,-3,-2,5,.,.
CCOC(=O)[C@]12CCCC=C1N(Cc1ccc(OC)cc1)C(=O)[C@@H]2CC(=O)NCCC(C)C,-1,-3,.,-3,-2,4,.,.
Cc1cc(NC(=O)CCS(=O)(=O)c2nc(-c3ccccc3)cc(C(F)(F)F)n2)no1,-1,-2,-1,9.3*,0,-3,-15,3
CCCOc1ccc(-c2nnc(N)s2)cc1,-1,3,2,9.6*,2,8,11*,8.0*
Cc1sc(NC(=O)c2ccccc2F)c(CN2CCCCC2C)c1C (configuration not stated),-1,3,3,9.5*,3,10,8.6*,11*
Cc1ccc(C)c(-c2nc3cc(N)ccc3o2)c1,-2,-5,-2,-7,-1,-7,.,.
COc1cc(Nc2cc(C)n(-c3cc(OC)cc(OC)c3)c(=O)c2)cc(OC)c1,-2,-1,.,1,-1,-6,.,.
Cc1cccc(NC(=O)CN2C(=O)N/C(=C\c3ccccc3OCc3ccc(C(=O)O)cc3)C2=O)c1,-1,-1,0,8.7*,0,-1,1,0
C/C(=N/NC(=O)c1ccco1)c1cccc(NC(=O)c2ccc(C)o2)c1,-1,2,1,8.8*,1,13*,-1,3
C=CCNC(=O)CSc1nc2c(c(=O)[nH]1)CCCC2,-1,-1,.,-5,0,-3,.,.
CCCCCN1CCCCC(NC(=O)c2ccc(F)c(F)c2)C1=O (configuration not stated),-2,0,.,-2,1,-1,.,.
Cc1ccc(N(CC(=O)N/N=C/c2cccs2)S(C)(=O)=O)cc1,-1,2,-1,-2,0,-1,.,.

# Bioassay records from PubChem BioAssay.
